# Data: PubChem BioAssay
# Values without a mark were called inactive. This is one part of the list. Active and inactive are the calls of the source.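 Rule for the calls, unless noted: active = inhibition above a limit from the primary screen, the mean over all compounds plus 3 SD (cut at about 19% in these data); inactive = the rest.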
# Columns and labels:
# [1] = target: Peroxisome proliferator-activated receptor gamma (Homo sapiens) (UniProt P37231); assay: agonists of PPARgamma SRC-2 coactivator recruitment, confirmation, biochemical, HTS (AID 1297; in the data active = activation above about 22%;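 note: 0% = vehicle alone and 100% = reference agonist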); details: biochemical SRC-2 recruitment by PPARgamma; at 8 µM; active compounds read high
# Peroxisome proliferator-activated receptor gamma (Homo sapiens), sequence (P37231 whole entry, looked up): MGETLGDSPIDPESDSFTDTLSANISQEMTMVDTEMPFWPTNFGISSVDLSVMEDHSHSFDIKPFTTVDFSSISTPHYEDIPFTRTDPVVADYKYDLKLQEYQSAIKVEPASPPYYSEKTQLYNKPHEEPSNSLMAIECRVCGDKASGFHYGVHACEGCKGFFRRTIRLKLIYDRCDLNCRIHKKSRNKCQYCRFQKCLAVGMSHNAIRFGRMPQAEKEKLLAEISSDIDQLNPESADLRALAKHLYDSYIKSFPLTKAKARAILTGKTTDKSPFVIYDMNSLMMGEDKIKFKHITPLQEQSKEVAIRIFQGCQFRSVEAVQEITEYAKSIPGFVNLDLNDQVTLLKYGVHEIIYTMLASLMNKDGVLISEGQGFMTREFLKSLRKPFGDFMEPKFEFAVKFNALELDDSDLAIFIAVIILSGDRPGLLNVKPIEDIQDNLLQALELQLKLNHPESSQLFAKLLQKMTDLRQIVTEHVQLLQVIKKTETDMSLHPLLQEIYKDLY
# [2] = target: Peroxisome proliferator-activated receptor gamma (Homo sapiens) (UniProt P37231); assay: PPARgamma agonists recruiting SRC-1 coactivator, confirmation, biochemical (AID 1300; in the data active = activation above about 20%;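 note: 0% = vehicle wells and 100% = reference agonist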); details: PPARgamma–SRC-1 coactivator recruitment biochemical assay; at 8 µM; active compounds read high
# [3] = target: Peroxisome proliferator-activated receptor gamma (Homo sapiens) + Nuclear receptor coactivator 3 (Homo sapiens) (UniProt P37231+Q9Y6Q9); assay: PPARgamma-driven SRC-3 coactivator recruitment agonists, confirmation, biochemical (AID 1301; in the data active = activation above about 24%;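 note: 0% = vehicle wells and 100% = reference agonist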); details: biochemical PPARgamma-SRC-3 coactivator recruitment, agonist mode; at 8 µM; active compounds read high
# Peroxisome proliferator-activated receptor gamma (Homo sapiens) + Nuclear receptor coactivator 3 (Homo sapiens), sequence (P37231 whole entry, looked up): as above
# Peroxisome proliferator-activated receptor gamma (Homo sapiens) + Nuclear receptor coactivator 3 (Homo sapiens), sequence (Q9Y6Q9 whole entry, looked up): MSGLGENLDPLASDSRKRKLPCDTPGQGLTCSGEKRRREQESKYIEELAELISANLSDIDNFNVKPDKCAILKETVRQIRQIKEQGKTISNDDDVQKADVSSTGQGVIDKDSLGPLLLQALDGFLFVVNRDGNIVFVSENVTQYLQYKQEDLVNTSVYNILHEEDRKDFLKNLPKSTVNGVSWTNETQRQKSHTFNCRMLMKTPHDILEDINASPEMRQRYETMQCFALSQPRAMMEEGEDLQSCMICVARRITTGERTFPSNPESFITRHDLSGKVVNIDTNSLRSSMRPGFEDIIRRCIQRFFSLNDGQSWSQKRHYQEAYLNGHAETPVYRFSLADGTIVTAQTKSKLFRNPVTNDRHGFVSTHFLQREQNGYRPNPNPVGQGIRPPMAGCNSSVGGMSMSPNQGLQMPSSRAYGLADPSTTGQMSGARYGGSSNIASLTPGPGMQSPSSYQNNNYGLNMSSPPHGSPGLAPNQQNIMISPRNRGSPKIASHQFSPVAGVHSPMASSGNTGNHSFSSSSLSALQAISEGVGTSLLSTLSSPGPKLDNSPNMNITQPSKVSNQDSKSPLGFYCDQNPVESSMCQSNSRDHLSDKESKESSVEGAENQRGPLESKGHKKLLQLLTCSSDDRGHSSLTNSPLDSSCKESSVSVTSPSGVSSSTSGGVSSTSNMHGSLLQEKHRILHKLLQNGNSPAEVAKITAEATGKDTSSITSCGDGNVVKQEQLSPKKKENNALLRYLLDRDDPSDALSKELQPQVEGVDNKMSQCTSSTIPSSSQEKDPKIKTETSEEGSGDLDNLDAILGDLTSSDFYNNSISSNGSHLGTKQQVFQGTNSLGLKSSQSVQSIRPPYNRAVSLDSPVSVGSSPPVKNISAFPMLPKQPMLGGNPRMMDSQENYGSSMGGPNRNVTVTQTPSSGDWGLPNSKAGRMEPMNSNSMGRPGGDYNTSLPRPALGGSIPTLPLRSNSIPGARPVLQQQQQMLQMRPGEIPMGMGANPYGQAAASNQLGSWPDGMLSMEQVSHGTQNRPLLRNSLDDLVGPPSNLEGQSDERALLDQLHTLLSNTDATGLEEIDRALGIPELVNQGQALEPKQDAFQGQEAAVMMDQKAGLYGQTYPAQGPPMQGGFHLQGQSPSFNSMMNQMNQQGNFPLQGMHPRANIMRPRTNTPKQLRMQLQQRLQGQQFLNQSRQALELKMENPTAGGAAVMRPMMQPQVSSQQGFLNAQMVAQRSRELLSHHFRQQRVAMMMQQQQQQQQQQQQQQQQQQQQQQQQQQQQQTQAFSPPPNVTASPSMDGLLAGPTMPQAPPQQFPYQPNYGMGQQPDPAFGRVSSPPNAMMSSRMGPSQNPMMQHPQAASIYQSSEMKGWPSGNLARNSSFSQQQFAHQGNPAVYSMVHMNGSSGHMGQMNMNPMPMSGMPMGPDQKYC
# [4] = target: Sphingosine 1-phosphate receptor 4 (Homo sapiens) (UniProt O95977); assay: S1P4 receptor antagonists, human, confirmation, cell-based (AID 1524; in the data active = inhibition above about 30%); details: S1P4-expressing cell line, antagonist mode, reporter read-out; at 4.98 µM; active compounds read high
# Sphingosine 1-phosphate receptor 4 (Homo sapiens), sequence (O95977 whole entry, looked up): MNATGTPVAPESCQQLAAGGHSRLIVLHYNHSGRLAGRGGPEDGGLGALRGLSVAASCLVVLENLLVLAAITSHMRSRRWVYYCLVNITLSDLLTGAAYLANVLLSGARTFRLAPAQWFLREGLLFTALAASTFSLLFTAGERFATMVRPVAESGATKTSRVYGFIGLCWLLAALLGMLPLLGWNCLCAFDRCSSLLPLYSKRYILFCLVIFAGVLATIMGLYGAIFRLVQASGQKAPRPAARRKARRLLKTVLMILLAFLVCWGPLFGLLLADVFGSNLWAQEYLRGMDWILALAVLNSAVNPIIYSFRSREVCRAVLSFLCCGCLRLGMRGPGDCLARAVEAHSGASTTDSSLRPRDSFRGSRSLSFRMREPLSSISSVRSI
# [5] = target: Sphingosine 1-phosphate receptor 1 (Homo sapiens) (UniProt P21453); assay: S1P1 receptor antagonists, human, counter-screen for S1P4 antagonist project, cell-based (AID 1564; in the data active = inhibition above about 40%;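 note: receptor stimulated with S1P near its EC80; 0% = agonist stimulated wells and 100% = vehicle only wells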); details: cell-based S1P1 antagonist counterscreen, at 4.98 µM, active compounds read high
# [6] = target: Galanin receptor type 2 (Homo sapiens) (UniProt O43603); assay: GALR2 antagonists, retest of hits, confirmation, cell-based (AID 866; in the data active = inhibition above about 27%;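 note: cells stimulated with galanin at about its EC80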); details: GALR2-expressing cells, antagonist mode, at 4 µM, active compounds read high
# [7] = inhibitors of NFAT-driven beta-lactamase reporter, confirmation, counter-screen for GALR2 antagonist project, CHO NFAT-bla cells, FRET readout (AID 867;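 active = inhibition above the mean inhibition across tested compounds plus 3 SD, cut at about 27% in these data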;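 note: 0% = 500 nM thapsigargin stimulated wells and 100% = unstimulated BSA only wells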); details: thapsigargin-stimulated, at 4.2 µM, active compounds read high
# [8] = target: Bcl-2-like protein 1 (Homo sapiens) (UniProt Q07817); assay: Bcl-xL inhibitors blocking Bim BH3 binding, confirmation, counter-screen for MCL1 inhibitor project, biochemical, fluorescence polarization (AID 2166;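 active = inhibition above a cutoff equal to the mean inhibition of all tested compounds plus 3 SD, cut at about 30% in these data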); details: GST-Bcl-xL / FITC-Bim BH3 peptide FP binding; at 10.9 µM; active compounds read high
# Bcl-2-like protein 1 (Homo sapiens), sequence (Q07817 whole entry, looked up): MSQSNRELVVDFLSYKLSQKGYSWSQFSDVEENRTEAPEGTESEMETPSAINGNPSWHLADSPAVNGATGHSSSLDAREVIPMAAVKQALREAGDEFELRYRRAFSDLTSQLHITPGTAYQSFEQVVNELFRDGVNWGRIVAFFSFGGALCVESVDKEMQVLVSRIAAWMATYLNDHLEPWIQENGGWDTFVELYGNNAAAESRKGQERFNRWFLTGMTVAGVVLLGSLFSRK
# [9] = target: Induced myeloid leukemia cell differentiation protein Mcl-1 (Homo sapiens) (UniProt Q07820); assay: inhibitors of MCL1 binding to BIM-BH3, confirmation, biochemical, fluorescence polarization, triplicate (AID 2168;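 active = inhibition above the average of all tested compounds plus 3 SD, cut at about 40% in these data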;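 note: 0% = DMSO wells and 100% = unlabeled Bim-BH3 control peptide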); details: GST-MCL1 / FITC-Bim-BH3 fluorescence polarization; at 10.9 µM; active compounds read high
# Induced myeloid leukemia cell differentiation protein Mcl-1 (Homo sapiens), sequence (Q07820 whole entry, looked up): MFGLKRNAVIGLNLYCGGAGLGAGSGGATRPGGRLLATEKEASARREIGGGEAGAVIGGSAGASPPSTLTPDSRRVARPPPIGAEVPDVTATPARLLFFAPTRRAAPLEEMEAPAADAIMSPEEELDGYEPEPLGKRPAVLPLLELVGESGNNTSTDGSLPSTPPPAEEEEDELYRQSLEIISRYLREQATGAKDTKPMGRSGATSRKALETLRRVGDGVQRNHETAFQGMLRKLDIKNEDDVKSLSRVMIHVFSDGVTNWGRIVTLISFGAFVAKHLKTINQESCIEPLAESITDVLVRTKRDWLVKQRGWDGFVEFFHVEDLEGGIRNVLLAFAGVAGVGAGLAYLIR
# [10] = target: Protein phosphatase methylesterase 1 (Homo sapiens) (UniProt Q9Y570); assay: PME-1 inhibitor activity retest, confirmation, biochemical, fluorescence polarization, FP-Rh probe, triplicate (AID 2171;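 active = inhibition above the hit cutoff set in the earlier primary screen, cut at about 27% in these data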;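 note: 0% = enzyme with DMSO and 100% = wells lacking PME-1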); details: recombinant PME-1, FP-Rh probe fluorescence polarization; at 5.9 µM; active compounds read high
# Protein phosphatase methylesterase 1 (Homo sapiens), sequence (Q9Y570 whole entry, looked up): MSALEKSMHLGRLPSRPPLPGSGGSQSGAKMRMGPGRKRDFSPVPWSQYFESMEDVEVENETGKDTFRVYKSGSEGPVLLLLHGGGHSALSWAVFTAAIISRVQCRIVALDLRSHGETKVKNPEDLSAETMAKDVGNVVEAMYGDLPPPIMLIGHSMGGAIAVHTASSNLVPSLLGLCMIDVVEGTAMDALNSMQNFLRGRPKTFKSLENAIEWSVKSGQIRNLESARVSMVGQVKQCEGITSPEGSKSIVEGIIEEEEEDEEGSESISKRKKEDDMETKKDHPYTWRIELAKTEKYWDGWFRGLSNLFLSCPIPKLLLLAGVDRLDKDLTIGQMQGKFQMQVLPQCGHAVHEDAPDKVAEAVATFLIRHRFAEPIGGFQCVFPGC
# [11] = growth loss of phage-infected E. coli expressing H. pylori AddAB, confirmation, AddAB inhibitor project, absorbance, E. coli V3065, T4 phage, triplicate (AID 488942;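 active = mean inhibition above a set limit taken from the earlier primary screen, cut at about 13% in these data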;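 note: higher means less bacterial growth since AddAB block lets phage replicate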); details: OD, at 11.9 µM, active compounds read high, T4 phage with gene 2 nonsense mutations
# [12] = growth loss of RecBCD+ E. coli with mutant T4 phage, counter-screen for AddAB inhibitor project, absorbance, V66 E. coli (AID 488955;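 active = mean inhibition above the mean of solvent-only control wells plus 3 SD, cut at about 4% in these data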;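 note: optical density read after an 18 h incubation at 37 °C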); details: OD growth, at 11.9 µM, active compounds read high
# [13] = bacterial viability inhibition counter-screen, confirmation, counter-screen for AddAB inhibitor project, absorbance (AID 488956; in the data active = inhibition above about 25%); details: absorbance (AddAB counterscreen), at 11.9 µM, active compounds read high
# [14] = growth loss of phage-infected RecBCD+ E. coli, confirmation, RecBCD inhibitor project, absorbance, E. coli V66, T4 gene 2 phage (AID 651982;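 active = mean inhibition over triplicates exceeding the hit threshold derived in the original primary screen, cut at about 11% in these data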); details: E. coli V66 + T4 2- phage, growth OD; at 11.9 µM; active compounds read high
# [15] = E. coli viability inhibition, counter-screen for RecBCD inhibitor project, absorbance, high throughput (AID 651983; in the data active = inhibition above about 20%;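 note: E. coli strain V66 grown with compound alone and no phage infection; 0% = bacteria with DMSO vehicle only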); details: absorbance (OD) growth, at 11.9 µM, active compounds read high
# [16] = growth loss of phage-infected AddAB-carrying E. coli, confirmation, counter-screen for RecBCD inhibitor project, absorbance, E. coli V3065, T4 phage (AID 651984;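 active = mean inhibition above the solvent-only control wells' mean plus 3 SD, cut at about 22% in these data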;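 note: higher means less bacterial growth from phage killing when AddAB is blocked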); details: E. coli expressing H. pylori AddAB + T4 phage, OD growth; at 11.9 µM; active compounds read high; gene 2 mutant T4, recBCD-deleted host
# [17] = test system: Fam108b (Abhd17b) serine hydrolase [Mus musculus]; assay: mouse Fam108b serine hydrolase inhibitors, confirmation, counter-screen for RBBP9 inhibitor project, biochemical, fluorescence polarization, triplicate (AID 1978); details: recombinant Fam108b, FP-Rh probe fluorescence polarization; at 9.51 µM; active compounds read high;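 note: 0% = median of active Fam108b wells and 100% = catalytically dead S170A mutant; inhibitors free the probe so polarization falls as inhibition rises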
# [18] = target: Toll-like receptor 9 (Homo sapiens) (UniProt Q9NR96); assay: TLR9-MyD88 association inhibitors, retest, confirmation, cell-based, CHO, BLA complementation, fluorescence, triplicate (AID 540250;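 active = mean inhibition across three repeats above about 21% taken from the earlier screen, limit read from the data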;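 note: blue over green emission ratio reports constitutive TLR9 MyD88 association via BLA complementation; 0% = DMSO vehicle wells and 100% = clavulanate BLA inhibitor wells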); details: CCF4 FRET ratio, at 4.98 µM, active compounds read high
# [19] = beta-lactamase reporter inhibitors in CHO cells, artefact control for TLR9-MyD88 binding inhibitor project, cell-based, fluorescence (AID 540251;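 active = mean inhibition above a 50% cutoff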;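 note: counterscreen of TLR9-MyD88 hits on CMV-driven BLA in CHO-K1 cells; 0% = DMSO alone and 100% = clavulanate blocking BLA; higher means less blue over green ratio so more BLA blockade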); details: CHO-BLA cells, CCF4 FRET ratio, at 4.98 µM, active compounds read high
# [20] = CHO cell viability loss – luminescence, single concentration, cytotoxicity control for TLR9-MyD88 binding inhibitor project (AID 588336; in the data active = inhibition above about 11%); details: TLR9-MyD88 CHO cells cytotoxicity, at 4.98 µM, active compounds read high
# [21] = target: Serine protease HTRA1 (Homo sapiens) (UniProt Q92743); assay: HTRA1 protease inhibitors, retest, confirmation, biochemical, fluorescence polarization (AID 540248;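 active = mean inhibition over three repeats above a set limit taken from the earlier primary screen, cut at about 37% in these data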;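 note: 0% = HTRA1 with DMSO and 100% = wells lacking HTRA1; inhibitors block probe binding so polarization drops and inhibition rises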); details: recombinant HTRA1, FP-rhodamine activity-based probe, at 5.96 µM, active compounds read high
# [22] = compounds interfering with TAMRA-BSA probe, counter-screen for TCR-CD3 interaction inhibitor project, biochemical, fluorescence, TAMRA-labeled BSA (AID 652035; in the data active = inhibition above about 23%;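 note: 0% = buffer low control and 100% = reference high control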); details: TAMRA-labeled BSA probe fluorescence counterscreen; at 9.4 µM; active compounds read high
# [23] = test system: T-cell receptor (TCR)-CD3 interaction, human; assay: TCR-CD3 interaction inhibitors, retest, confirmation, biochemical, fluorescence, TAMRA-labeled TCR probe (AID 652036; in the data active = inhibition above about 19%); details: TAMRA-labeled TCR probe fluorescence binding assay; at 9.4 µM; active compounds read high
# [24] = target: (Lyso)-N-acylphosphatidylethanolamine lipase (Mus musculus) (UniProt Q8VD66); assay: ABHD4 inhibitors, retest, confirmation, biochemical, fluorescence polarization, mouse (AID 720658;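 active = mean inhibition across replicates above the hit cutoff set in the primary screen, cut at about 30% in these data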;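 note: 0% = wild-type ABHD4 with DMSO and 100% = catalytically dead S159A mutant with DMSO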); details: purified mABHD4, FP-Rh probe fluorescence polarization; at 8.92 µM; active compounds read high
# (Lyso)-N-acylphosphatidylethanolamine lipase (Mus musculus), sequence (Q8VD66 whole entry, looked up): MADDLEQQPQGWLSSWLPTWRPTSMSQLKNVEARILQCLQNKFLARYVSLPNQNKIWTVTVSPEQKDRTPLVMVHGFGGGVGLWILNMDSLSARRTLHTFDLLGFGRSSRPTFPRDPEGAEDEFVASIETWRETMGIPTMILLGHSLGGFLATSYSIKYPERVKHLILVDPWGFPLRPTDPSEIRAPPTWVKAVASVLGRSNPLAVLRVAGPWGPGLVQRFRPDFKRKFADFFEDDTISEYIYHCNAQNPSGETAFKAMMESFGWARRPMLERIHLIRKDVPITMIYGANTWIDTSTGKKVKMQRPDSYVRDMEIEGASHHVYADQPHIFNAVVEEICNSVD
# [25] = KLF5 expression inhibitors, confirmation, DLD-1 cells, luminescence (AID 1834;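 active = inhibition above a set limit taken from the earlier primary screen, cut at about 63% in these data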;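 note: 0% = DMSO wells and 100% = LY294002 at 200 µM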); details: DLD-1 KLF5 promoter firefly luciferase reporter, at 4 µM, active compounds read high
# [26] = cytotoxicity in rat IEC-6 cells, cytotoxicity control for KLF5 inhibitor project, cell-based, luminescence, triplicate (AID 1905; in the data active = inhibition above about 23%;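 note: cells exposed to compounds for 48 hours before viability read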); details: IEC-6 rat intestinal cells, viability luminescence; at 4 µM; active compounds read high
# [27] = test system: transactivating tegument protein VP16 (Human herpesvirus 1); assay: VP16 transactivation reporter inhibitors, counter-screen for SRC2 inhibitor project, cell-based, luminescence, single concentration (AID 652007; in the data active = inhibition above about 36%); details: cell-based VP16 transactivation luciferase reporter, at 8.9 µM, active compounds read high
# [28] = target: Nuclear receptor coactivator 2 (Homo sapiens) (UniProt Q15596); assay: SRC2 coactivator transcriptional activity inhibitors, confirmation, cell-based, luminescence, HEK293, triplicate (AID 652008;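 active = mean inhibition above 46.5%, the solvent-only control mean plus 3 SD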;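 note: 0% = DMSO-treated cells and 100% = Gossypol at 36 µM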); details: HEK293 GAL4-SRC2 luciferase reporter, at 8.9 µM, active compounds read high
# [29] = Gal4-VP16 luciferase reporter inhibitors, counter-screen for COUP-TFII antagonist project, cell-based, luminescence, HEK293 (AID 687007; in the data active = inhibition above about 13%); details: at 8.5 µM, active compounds read high
# [30] = target: COUP transcription factor 2 (Homo sapiens) (UniProt P24468); assay: NR2F2 transcriptional activity inhibitors, confirmation, cell-based, luciferase reporter, HEK293, triplicate (AID 687008;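 active = mean inhibition over three repeats above a set limit taken from the earlier primary screen, cut at about 38% in these data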;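 note: 100% = cells given the luciferase reporter alone without the COUP-TF2 vector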); details: HEK293 NGFI-A luciferase reporter, luminescence; at 8.5 µM; active compounds read high
# [31] = target: Platelet-activating factor acetylhydrolase (Homo sapiens) (UniProt Q13093); assay: pPAFAH (PLA2G7) enzyme inhibitors, confirmation, biochemical, fluorescence polarization, human (AID 463230;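 active = mean inhibition of the triplicate above the hit cutoff set for the earlier primary screen, cut at about 25% in these data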;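 note: 0% = enzyme with DMSO and 100% = wells lacking pPAFAH enzyme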); details: recombinant pPAFAH, FP-Rh probe fluorescence polarization; at 3.39 µM; active compounds read high
# Platelet-activating factor acetylhydrolase (Homo sapiens), sequence (Q13093 whole entry, looked up): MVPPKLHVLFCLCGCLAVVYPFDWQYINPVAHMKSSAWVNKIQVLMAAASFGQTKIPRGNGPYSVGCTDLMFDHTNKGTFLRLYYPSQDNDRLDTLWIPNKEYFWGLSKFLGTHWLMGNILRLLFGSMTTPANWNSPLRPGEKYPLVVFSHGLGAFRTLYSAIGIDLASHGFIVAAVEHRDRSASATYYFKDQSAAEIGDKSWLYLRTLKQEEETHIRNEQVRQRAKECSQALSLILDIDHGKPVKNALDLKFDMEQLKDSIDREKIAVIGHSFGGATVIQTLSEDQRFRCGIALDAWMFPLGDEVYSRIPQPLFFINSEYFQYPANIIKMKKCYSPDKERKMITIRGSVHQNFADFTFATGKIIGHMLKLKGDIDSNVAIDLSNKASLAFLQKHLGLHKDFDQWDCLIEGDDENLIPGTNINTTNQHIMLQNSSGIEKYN
# [32] = target: Glutathione S-transferase omega-1 (Homo sapiens) (UniProt P78417); assay: GSTO1 inhibitor hit confirmation, counter-screen for RBBP9 inhibitor project, biochemical, fluorescence polarization, triplicate (AID 2176;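 active = inhibition above the primary screen's cutoff, its mean inhibition plus 3 SD, cut at about 35% in these data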;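 note: loss of polarization as inhibitors block binding of rhodamine sulfonate ester activity probe; 0% = GSTO1 with DMSO and 100% = wells lacking GSTO1 enzyme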); details: recombinant GSTO1, probe fluorescence polarization; at 5.96 µM; active compounds read high
# Glutathione S-transferase omega-1 (Homo sapiens), sequence (P78417 whole entry, looked up): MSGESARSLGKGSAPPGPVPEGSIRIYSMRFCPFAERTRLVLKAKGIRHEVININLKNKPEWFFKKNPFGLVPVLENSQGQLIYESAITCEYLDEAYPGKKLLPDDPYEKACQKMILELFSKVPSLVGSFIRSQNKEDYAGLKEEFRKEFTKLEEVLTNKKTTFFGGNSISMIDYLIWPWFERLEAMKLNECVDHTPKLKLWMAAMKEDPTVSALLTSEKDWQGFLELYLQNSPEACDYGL
# [33] = target: Platelet-activating factor acetylhydrolase IB subunit alpha1 (Homo sapiens) (UniProt Q15102); assay: PAFAH1B3 enzyme inhibitors, confirmation, biochemical, fluorescence polarization, human (AID 493032;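 active = average inhibition over triplicate runs above the hit cutoff set in the earlier primary screen, cut at about 25% in these data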;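 note: 0% = enzyme with DMSO and 100% = wells lacking PAFAH1B3 protein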); details: recombinant PAFAH1B3, FP-Rh activity-based probe, at 3.39 µM, active compounds read high
compound,measurement,setting,value
CCOc1ccc(NC(=O)CSc2ncnc3c2sc2ccccc23)cc1,activation,[1],46% (active)
same,activation,[2],29.5% (active)
same,activation,[3],32.6% (active)
Cc1cc2oc(C(=O)Nc3c(C)n(C)n(-c4ccccc4)c3=O)c(C)c2cc1Cl,inhibition,[4],63.1% (active)
same,inhibition,[5],19.1%
Cc1ccc(-c2cc(C(=O)NCc3cn(C)nc3C)c3cc(Br)ccc3n2)cc1,activation,[1],25.7% (active)
same,activation,[2],15.9%
same,activation,[3],16.9%
O=C(Nc1ccccc1)c1nnsc1S(=O)(=O)c1ccc(Cl)cc1,inhibition,[6],45.8% (active)
same,inhibition,[7],66.7% (active)
Cc1ccc(/C=N/NC(=O)COc2ccccc2-c2ccccc2)cc1,inhibition,[8],-0.45%
same,inhibition,[9],-3.63%
COc1ccc(C(=O)Nc2ccccc2C(=O)N/N=C/c2ccc(O)c(OC)c2)cc1,inhibition,[10],28.2% (active)
Cc1cccc(NC(=O)c2ccc([N+](=O)[O-])o2)c1,inhibition,[11],98% (active)
same,inhibition,[12],11.9% (active)
same,inhibition,[13],34.5% (active)
same,inhibition,[14],7.5%
same,inhibition,[15],8.19%
same,inhibition,[16],66.8% (active)
COc1cccc(/C=N/Nc2ncc(C(F)(F)F)cc2Cl)c1O,inhibition,[11],12.9% (active)
same,inhibition,[12],16.2% (active)
same,inhibition,[13],16.3%
same,inhibition,[14],7.89%
same,inhibition,[15],9.3%
same,inhibition,[16],12.8%
Oc1oc(-c2ccccc2Br)nc1/C=N/c1ccccn1,inhibition,[17],68.7% (active)
Cc1cccc2cc3c(N)c(C(=O)N4CCCc5ccccc54)sc3nc12,inhibition,[17],4.65%
same,inhibition,[18],15.4%
same,inhibition,[19],12.7%
same,inhibition,[20],33.7% (active)
Cc1ccc(C2C3=C(Nc4[nH]n(-c5ccccc5)c(=O)c42)c2ccccc2C3=O)cc1 (stereo not given),inhibition,[17],56.8% (active)
COC(=O)CSc1nccc(-c2cccs2)n1,inhibition,[17],-1%
COc1ccc(-c2onc3ccc(C(C)=O)cc23)cc1,inhibition,[8],172% (active)
COc1ccc(-c2nc(CS(=O)CC(=O)NCc3ccccn3)c(C)o2)cc1 (stereo not given),inhibition,[17],23.4% (active)
same,inhibition,[8],96.8% (active)
same,inhibition,[9],125% (active)
COc1ccc(C2C=C(c3ccc(Br)cc3)Nc3nc(NS(C)(=O)=O)nn32)cc1 (stereo not given),inhibition,[8],133% (active)
same,inhibition,[9],167% (active)
O=[N+]([O-])c1cc(Cl)cc(/C=N/NC(=S)Nc2cc(S(=O)(=O)N3CCOCC3)ccc2Cl)c1O,inhibition,[17],46.8% (active)
same,inhibition,[8],24.4%
same,inhibition,[9],42.4% (active)
same,inhibition,[21],125% (active)
same,inhibition,[22],-14.9%
same,inhibition,[23],38.1% (active)
same,inhibition,[24],77.1% (active)
Cc1ccc(-c2cn3cc(C)ccc3n2)cc1,inhibition,[25],85% (active)
same,inhibition,[26],8.78%
same,inhibition,[27],45.9% (active)
same,inhibition,[28],69.2% (active)
same,inhibition,[29],20.1% (active)
same,inhibition,[30],43.9% (active)
COCCOC(=O)c1sc(=S)n(CCOC)c1N,inhibition,[17],19.6% (active)
same,inhibition,[8],85.4% (active)
same,inhibition,[9],131% (active)
same,inhibition,[10],21.3%
same,inhibition,[22],42.3% (active)
same,inhibition,[23],33.1% (active)
same,inhibition,[24],47.4% (active)
C/C(=C\c1ccco1)C1Nc2cccc3cccc(c23)N1,inhibition,[17],26.3% (active)
O=C(NC1CC1)c1ccc(-c2ccccc2)cc1,inhibition,[17],-4.72%
C/C(=N\Nc1cccc(C(=O)O)c1)c1ccc2c(c1)Nc1ccccc1S2,inhibition,[17],26.1% (active)
Cc1ccc(NS(=O)(=O)c2ccc(N/N=C/c3ccccc3OCC(=O)O)c([N+](=O)[O-])c2)c(C)c1,inhibition,[17],17.7%
same,inhibition,[10],74.8% (active)
same,inhibition,[31],84.3% (active)
same,inhibition,[21],50.2% (active)
c1ccc(CSc2nnc(-c3ccco3)c(-c3ccco3)n2)cc1,inhibition,[17],1.53%
same,inhibition,[8],13.9%
same,inhibition,[9],59.9% (active)
same,inhibition,[32],33.6%
same,inhibition,[31],33.6% (active)
O=C(NNc1c2ccccc2nc2ccccc12)c1cc2ccccc2cc1O,inhibition,[17],51.3% (active)
same,inhibition,[10],-6.46%
same,inhibition,[24],41% (active)
CCCCC(=O)Nc1nc(C)c(-c2csc(Nc3ccc(Cl)cc3)n2)s1,inhibition,[17],8.42%
O=C(N/N=C/c1sc(N2CCCCC2)nc1-c1cccs1)c1cccnc1,inhibition,[17],9.2%
same,inhibition,[33],12.7%
same,inhibition,[21],58.4% (active)
Cc1nc(NC(=O)c2cccc(Cl)c2)sc1-c1csc(Nc2cccc(Cl)c2)n1,inhibition,[17],9.74%
COc1ccc2nc(Nc3nc4cc5c(cc4s3)OCCO5)sc2c1,inhibition,[17],-9.21%
COc1ccc(-c2csc(NC(=O)COC(=O)Cc3ccc(Cl)cc3Cl)n2)cc1,inhibition,[17],3.19%
COc1cccc(C2Nc3cccc4cccc(c34)N2)c1,inhibition,[17],12.6%
Cc1ccc(-c2nc3c(cnn3-c3ccccc3)c(=O)o2)cc1,inhibition,[17],16.2%
Cc1[nH]n(C(N)=S)c(=O)c1N=Nc1ccc(Cl)cc1Cl,inhibition,[17],22.4% (active)
Cc1ccc(C(=O)O)cc1-c1ccc(/C=C2\SC(=O)N(CC(=O)Nc3ccc4c(c3)OCO4)C2=O)o1,inhibition,[8],18.5%
same,inhibition,[9],60.8% (active)
COc1ccc(OC)c(Nc2nc(-c3ccc(O)c(O)c3)cs2)c1,inhibition,[17],-20.9%
same,inhibition,[32],2.96%
same,inhibition,[31],50.8% (active)
Cc1cccc(-c2nc(Nc3ccc(O)cc3)c3ccccc3n2)c1,inhibition,[17],17.7%
same,inhibition,[10],-0.9%
